Assay results as given in PubChem BioAssay (NCATS).
Records with an inconclusive call do not appear. The source made the active and inactive calls. The call rests on the fitted dose curve; in most records, active means well fitted inhibition curve with a large enough effect; inconclusive means small, poorly fitted or top-dose-only effect; inactive means flat fitted curve, though single readings scatter.

Assays:
[1] = tested on: PC49; experiment: qHTS profiling for inhibitors of Plasmodium falciparum proliferation (AID 504749);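 further: 0% = DMSO vehicle and full inhibition = artemisinin control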; details: P. falciparum in erythrocytes, SYBR Green DNA, 72 h; series mostly up to 28.7 µM
In short: (§1)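 Readout was DNA-dye fluorescence from lysed cultures, ex 485/em 535 nm. Parasitized red cells had grown 72 h with compound; data scaled between 0.29 uM artemisinin and DMSO wells and corrected using vehicle-only plates.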

[2] = tested on: SC27B; experiment: as above; details: P. falciparum in erythrocytes, SYBR Green DNA, 72 h; series mostly up to 28.7 µM
In short: as §1

[3] = tested on: TAB109; experiment: as above; details: P. falciparum in erythrocytes, SYBR Green DNA, 72 h; series mostly up to 28.7 µM
In short: as §1

[4] = tested on: TAB113; experiment: as above; details: P. falciparum in erythrocytes, SYBR Green DNA, 72 h; series mostly up to 28.7 µM
In short: as §1

[5] = tested on: TAB165; experiment: as above; details: P. falciparum in erythrocytes, SYBR Green DNA, 72 h; series mostly up to 28.7 µM
In short: as §1

[6] = tested on: W2; experiment: as above; details: P. falciparum in erythrocytes, SYBR Green DNA, 72 h; series mostly up to 28.7 µM
In short: as §1

[7] = tested on: CRL-7250; experiment: Cytotoxic Profiling of Annotated Libraries Using Quantitative High-Throughput Screening (AID 1296008); details: Five cell lines viability, CellTiter-Glo ATP luminescence, 48-72 h; hits give low values; on max response: on the % scale 0 is the no-effect control and ±100 the full control effect
In short: (§2)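 Cells exposed to compounds for 48 or 72 hr at 37 degrees Celsius. Viability read as ATP-coupled luminescence with CellTiter-Glo after 10 min at room temperature.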

[8] = tested on: HEK293; experiment: as above; details: Five cell lines viability, CellTiter-Glo ATP luminescence, 48-72 h; hits give low values
In short: as §2

[9] = tested on: HaCat; experiment: as above; details: Five cell lines viability, CellTiter-Glo ATP luminescence, 48-72 h; hits give low values
In short: as §2

[10] = tested on: KB-3-1; experiment: as above; details: Five cell lines viability, CellTiter-Glo ATP luminescence, 48-72 h, hits give low values
In short: as §2
Further: nearly all actives have a fitted effect of over 60% in size.

O=C(NCCCN1CCOCC1)c1ccc(Cl)cc1
inactive: Potency [1] | Potency [2] | Potency [3] | Potency [4] | Potency [5] | Potency [6] | max response [7] -10.4% | max response [8] 1.26% | outcome [9] | max response [10] 1.85%

O=C(O)CCCCC1CCSS1 (stereo not drawn)
inactive: Potency [1] | Potency [2] | Potency [3] | Potency [4] | Potency [5] | Potency [6] | max response [7] -4.66% | max response [8] 0.811% | outcome [9] | max response [10] 3.98%

NC(N)=NS(=O)(=O)c1ccc(N)cc1
inactive: Potency [1] | Potency [2] | Potency [3] | Potency [4] | Potency [5] | Potency [6] | outcome [7] | max response [8] -6.28% | outcome [9] | max response [10] 15.5%

C[N+](C)(C)CC[N+]1(C)Cc2c(Cl)c(Cl)c(Cl)c(Cl)c2C1
inactive: Potency [1] | Potency [2] | Potency [3] | Potency [4] | Potency [5] | Potency [6] | max response [7] -7.06% | outcome [8] | max response [9] -6.5% | max response [10] 9.08%

Cc1ccccc1N=Nc1ccc(N=Nc2c(O)ccc3ccccc23)c(C)c1
inactive: Potency [1] | Potency [2] | Potency [3] | Potency [4] | Potency [5] | Potency [6] | max response [7] -16.7% | outcome [8] | max response [9] 0.728% | max response [10] 9.66%

CC(=O)Oc1cccc(O)c1
inactive: Potency [1] | Potency [2] | Potency [3] | Potency [4] | Potency [5] | Potency [6] | max response [7] 2.6% | max response [8] 2.67% | outcome [9] | max response [10] -9.73%

O=C(O)COC(=O)Cc1ccccc1Nc1c(Cl)cccc1Cl
inactive: Potency [1] | Potency [2] | Potency [3] | Potency [4] | Potency [5] | Potency [6] | outcome [7] | max response [8] -1.3% | outcome [9] | max response [10] 5.03%

CCN(CC)CCc1nc(-c2ccccc2)no1
inactive: Potency [1] | Potency [2] | Potency [3] | Potency [4] | Potency [5] | Potency [6] | max response [7] 3.52% | max response [8] -5.93% | max response [9] 4.68% | max response [10] 7.98%

CN/C(=C\[N+](=O)[O-])NCCSCc1csc(CN(C)C)n1
inactive: Potency [1] | Potency [2] | Potency [3] | Potency [4] | Potency [5] | Potency [6] | max response [7] -2.16% | max response [8] -19.8% | outcome [9] | max response [10] 8.03%

CCOc1cc(NC(C)=O)ccc1C(=O)OC
inactive: Potency [1] | Potency [2] | Potency [3] | Potency [4] | Potency [5] | Potency [6] | max response [7] 3.11% | max response [8] 0.16% | outcome [9] | max response [10] 19.6%

N[C@@H](Cc1ccc(O)cc1)C(=O)O
inactive: Potency [1] | Potency [2] | Potency [3] | Potency [4] | Potency [5] | Potency [6] | max response [7] 1.09% | max response [8] 3.89% | outcome [9] | max response [10] -4.34%

NC(=O)CCCCC1CCSS1 (stereo not drawn)
inactive: Potency [1] | Potency [2] | Potency [3] | Potency [4] | Potency [6] | max response [7] -9.01% | max response [8] 2.03% | max response [9] -1.45% | max response [10] -12.5%

NC(=O)NS(=O)(=O)c1ccc(N)cc1
inactive: Potency [1] | Potency [2] | Potency [3] | Potency [4] | Potency [5] | Potency [6] | max response [7] -2.79% | max response [8] -4.98% | max response [9] 2.87% | max response [10] 0.448%

CN(C(=O)c1c(O)c2ccccc2n(C)c1=O)c1ccccc1
inactive: Potency [1] | Potency [2] | Potency [3] | Potency [5] | Potency [6] | max response [7] 0.215% | max response [8] -2.97% | max response [9] -1.18% | max response [10] 9.88%

Cc1c(N(C)C)c(=O)n(-c2ccccc2)n1C
inactive: Potency [1] | Potency [2] | Potency [3] | Potency [4] | Potency [5] | Potency [6] | outcome [7] | max response [8] -3.5% | outcome [9] | max response [10] -5.96%

Cc1ccsc1C(=CCCN1CCC[C@@H](C(=O)O)C1)c1sccc1C
inactive: Potency [1] | Potency [2] | Potency [3] | Potency [4] | Potency [5] | Potency [6] | max response [7] -7.41% | outcome [8] | max response [9] 3.8% | max response [10] 3.88%

Cc1cc(=O)[nH]c(=S)[nH]1
inactive: Potency [1] | Potency [2] | Potency [3] | Potency [4] | Potency [5] | Potency [6] | max response [7] 1.13% | max response [8] -1.11% | max response [9] -13.5% | max response [10] -0.427%
